According to the supplement of paper PMC11732987, “Enantioselective OTUD7B fragment discovery through chemoproteomics screening and high-throughput optimisation” (Communications Chemistry, 2025):

Experiments:
Assay in all cases: log2 ratio of Biotin-Ahx-Ub-VS probe labelling (fragment/DMSO); higher = less target engagement (more negative = stronger competition), active = hit call of the paper (q ≤ 0.05, log2 ratio ≤ -1)
Details in all cases: compound concentration: 200 uM; treatment time: 3 h
USP34 = USP34 (UniProt Q70CQ2)
USP34, sequence (Q70CQ2 whole entry, the tested form may be a part): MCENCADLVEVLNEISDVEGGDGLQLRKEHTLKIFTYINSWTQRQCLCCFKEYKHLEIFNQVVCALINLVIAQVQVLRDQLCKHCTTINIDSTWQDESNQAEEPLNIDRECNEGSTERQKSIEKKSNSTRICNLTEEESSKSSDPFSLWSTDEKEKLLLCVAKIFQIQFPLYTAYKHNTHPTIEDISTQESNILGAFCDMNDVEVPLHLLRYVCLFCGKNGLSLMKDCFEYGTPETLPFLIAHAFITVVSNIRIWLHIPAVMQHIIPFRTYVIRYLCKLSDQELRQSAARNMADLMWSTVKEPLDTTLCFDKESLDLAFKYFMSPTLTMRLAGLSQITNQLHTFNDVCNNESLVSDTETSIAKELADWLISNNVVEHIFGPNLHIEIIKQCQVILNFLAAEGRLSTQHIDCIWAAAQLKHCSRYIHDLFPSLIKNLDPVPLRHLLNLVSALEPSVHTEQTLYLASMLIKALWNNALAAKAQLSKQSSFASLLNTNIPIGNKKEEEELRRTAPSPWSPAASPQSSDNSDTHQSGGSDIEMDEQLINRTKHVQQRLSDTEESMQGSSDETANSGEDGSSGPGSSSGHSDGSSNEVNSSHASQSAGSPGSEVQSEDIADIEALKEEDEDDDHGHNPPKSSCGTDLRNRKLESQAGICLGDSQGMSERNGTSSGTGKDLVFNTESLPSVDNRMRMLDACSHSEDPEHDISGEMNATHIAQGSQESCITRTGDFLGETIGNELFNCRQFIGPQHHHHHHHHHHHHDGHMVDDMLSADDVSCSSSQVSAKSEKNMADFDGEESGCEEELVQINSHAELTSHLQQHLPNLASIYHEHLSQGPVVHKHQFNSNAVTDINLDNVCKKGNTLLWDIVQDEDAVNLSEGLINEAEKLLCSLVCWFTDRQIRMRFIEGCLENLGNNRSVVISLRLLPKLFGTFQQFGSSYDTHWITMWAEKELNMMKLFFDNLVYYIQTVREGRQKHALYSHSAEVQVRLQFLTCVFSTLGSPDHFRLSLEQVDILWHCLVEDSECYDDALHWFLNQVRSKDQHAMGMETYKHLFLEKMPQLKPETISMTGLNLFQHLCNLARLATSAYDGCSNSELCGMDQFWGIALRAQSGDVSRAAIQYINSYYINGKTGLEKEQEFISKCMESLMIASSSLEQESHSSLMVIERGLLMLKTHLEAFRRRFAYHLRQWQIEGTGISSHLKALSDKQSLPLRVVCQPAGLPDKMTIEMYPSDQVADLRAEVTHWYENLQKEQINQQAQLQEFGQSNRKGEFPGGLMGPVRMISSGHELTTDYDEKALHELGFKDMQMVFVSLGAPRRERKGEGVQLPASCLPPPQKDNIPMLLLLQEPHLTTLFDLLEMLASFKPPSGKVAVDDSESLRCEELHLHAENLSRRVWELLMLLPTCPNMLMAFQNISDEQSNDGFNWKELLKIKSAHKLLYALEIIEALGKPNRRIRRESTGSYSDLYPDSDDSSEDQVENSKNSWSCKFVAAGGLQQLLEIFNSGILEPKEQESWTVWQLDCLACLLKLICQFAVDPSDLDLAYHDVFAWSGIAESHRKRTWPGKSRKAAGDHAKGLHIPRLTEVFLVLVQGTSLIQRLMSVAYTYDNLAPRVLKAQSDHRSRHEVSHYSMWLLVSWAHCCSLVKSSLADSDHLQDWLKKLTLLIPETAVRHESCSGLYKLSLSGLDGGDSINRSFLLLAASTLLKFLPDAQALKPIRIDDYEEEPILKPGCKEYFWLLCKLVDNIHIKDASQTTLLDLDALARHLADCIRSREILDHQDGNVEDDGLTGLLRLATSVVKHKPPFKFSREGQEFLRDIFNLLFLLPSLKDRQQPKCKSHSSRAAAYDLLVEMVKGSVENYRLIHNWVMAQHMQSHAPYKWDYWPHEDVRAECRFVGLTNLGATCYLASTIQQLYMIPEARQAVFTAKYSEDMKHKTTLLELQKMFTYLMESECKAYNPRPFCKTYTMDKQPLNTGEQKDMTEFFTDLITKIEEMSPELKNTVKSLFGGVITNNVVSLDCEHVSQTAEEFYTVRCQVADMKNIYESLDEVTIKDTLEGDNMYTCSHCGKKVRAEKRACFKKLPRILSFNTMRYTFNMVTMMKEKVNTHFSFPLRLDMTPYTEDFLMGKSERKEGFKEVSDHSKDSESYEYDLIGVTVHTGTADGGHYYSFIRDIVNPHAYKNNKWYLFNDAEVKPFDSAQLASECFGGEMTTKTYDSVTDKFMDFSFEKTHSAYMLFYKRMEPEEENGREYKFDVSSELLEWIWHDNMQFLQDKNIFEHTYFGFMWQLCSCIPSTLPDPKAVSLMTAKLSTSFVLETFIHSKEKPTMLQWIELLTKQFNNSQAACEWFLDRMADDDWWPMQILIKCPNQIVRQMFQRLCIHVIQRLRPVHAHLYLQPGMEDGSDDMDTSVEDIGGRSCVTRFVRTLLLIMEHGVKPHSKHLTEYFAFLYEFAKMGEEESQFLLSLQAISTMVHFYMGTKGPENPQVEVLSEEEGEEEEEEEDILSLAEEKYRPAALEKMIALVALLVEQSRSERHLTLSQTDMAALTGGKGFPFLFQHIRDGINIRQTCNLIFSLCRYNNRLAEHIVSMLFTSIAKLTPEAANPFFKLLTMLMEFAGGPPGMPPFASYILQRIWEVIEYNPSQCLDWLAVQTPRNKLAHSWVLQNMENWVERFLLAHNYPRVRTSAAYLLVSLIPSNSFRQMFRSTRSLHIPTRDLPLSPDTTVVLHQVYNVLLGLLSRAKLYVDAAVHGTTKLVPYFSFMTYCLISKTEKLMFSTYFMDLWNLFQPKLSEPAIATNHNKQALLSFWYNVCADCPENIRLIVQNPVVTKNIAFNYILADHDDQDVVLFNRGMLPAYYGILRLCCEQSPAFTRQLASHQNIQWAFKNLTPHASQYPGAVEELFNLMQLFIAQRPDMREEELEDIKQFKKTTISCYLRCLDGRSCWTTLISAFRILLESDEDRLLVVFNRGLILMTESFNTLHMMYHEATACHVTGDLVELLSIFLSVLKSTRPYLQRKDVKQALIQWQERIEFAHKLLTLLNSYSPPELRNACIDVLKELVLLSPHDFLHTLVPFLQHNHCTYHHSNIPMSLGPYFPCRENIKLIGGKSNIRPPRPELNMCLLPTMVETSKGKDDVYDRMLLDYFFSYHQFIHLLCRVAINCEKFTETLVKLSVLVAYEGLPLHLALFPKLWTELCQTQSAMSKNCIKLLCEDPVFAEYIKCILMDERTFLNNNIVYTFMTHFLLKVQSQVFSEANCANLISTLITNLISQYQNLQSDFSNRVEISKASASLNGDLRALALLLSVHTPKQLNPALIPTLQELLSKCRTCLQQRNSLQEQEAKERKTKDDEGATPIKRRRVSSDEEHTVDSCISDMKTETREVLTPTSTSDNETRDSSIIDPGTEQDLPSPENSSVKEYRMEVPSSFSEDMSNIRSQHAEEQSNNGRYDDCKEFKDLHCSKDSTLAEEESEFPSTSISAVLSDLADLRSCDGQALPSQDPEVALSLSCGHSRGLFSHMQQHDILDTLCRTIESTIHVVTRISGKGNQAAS
Method in brief: (§1)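 Values give the average log2 ratio of fragment to vehicle, assessed by unpaired t-test on global-median-normalised Spectronaut label-free quantities. Proteins needed ≥2 unique peptides. HEK293T lysate (495 µg per sample) was treated in triplicate with fragment at 200 µM or vehicle for 3 h and then with Biotin-Ahx-Ub-VS at 0.5 µM final for 1 h. Labelled DUBs were NeutrAvidin-enriched, digested and run by diaPASEF LC-MS/MS.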

USP36 = molecular target: T1, USP36 (UniProt Q9P275)
T1 sequence (whole entry): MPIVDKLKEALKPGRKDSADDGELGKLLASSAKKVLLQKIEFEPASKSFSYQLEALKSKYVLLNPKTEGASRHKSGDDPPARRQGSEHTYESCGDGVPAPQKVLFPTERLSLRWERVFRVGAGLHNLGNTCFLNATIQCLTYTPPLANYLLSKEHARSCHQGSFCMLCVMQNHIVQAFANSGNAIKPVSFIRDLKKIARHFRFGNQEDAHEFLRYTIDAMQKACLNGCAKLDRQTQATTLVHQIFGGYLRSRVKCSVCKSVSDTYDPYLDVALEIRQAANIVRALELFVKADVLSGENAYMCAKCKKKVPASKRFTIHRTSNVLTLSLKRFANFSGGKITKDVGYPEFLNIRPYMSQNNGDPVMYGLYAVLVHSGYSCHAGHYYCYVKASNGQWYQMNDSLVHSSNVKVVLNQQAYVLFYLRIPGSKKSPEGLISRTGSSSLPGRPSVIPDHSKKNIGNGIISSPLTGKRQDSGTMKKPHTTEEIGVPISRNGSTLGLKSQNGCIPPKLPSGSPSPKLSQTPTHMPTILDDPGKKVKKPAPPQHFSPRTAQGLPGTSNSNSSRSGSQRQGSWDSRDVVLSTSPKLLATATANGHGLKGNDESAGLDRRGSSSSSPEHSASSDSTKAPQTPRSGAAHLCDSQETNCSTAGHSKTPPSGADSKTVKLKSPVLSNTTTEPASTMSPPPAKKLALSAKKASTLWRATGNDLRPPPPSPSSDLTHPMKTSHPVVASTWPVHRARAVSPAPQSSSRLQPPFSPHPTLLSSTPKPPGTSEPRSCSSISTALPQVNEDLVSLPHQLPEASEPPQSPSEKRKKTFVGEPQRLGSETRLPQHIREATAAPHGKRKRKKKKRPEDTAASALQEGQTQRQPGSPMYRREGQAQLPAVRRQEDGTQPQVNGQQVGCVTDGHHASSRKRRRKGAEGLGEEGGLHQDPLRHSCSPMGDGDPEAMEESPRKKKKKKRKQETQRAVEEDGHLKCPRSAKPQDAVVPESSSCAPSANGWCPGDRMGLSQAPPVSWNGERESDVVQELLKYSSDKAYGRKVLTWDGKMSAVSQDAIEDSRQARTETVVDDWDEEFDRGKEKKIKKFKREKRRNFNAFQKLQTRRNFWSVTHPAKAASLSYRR
Method in brief: as §1

USP38 = molecular target: T2, USP38 (UniProt Q8NB14)
T2 sequence (whole entry): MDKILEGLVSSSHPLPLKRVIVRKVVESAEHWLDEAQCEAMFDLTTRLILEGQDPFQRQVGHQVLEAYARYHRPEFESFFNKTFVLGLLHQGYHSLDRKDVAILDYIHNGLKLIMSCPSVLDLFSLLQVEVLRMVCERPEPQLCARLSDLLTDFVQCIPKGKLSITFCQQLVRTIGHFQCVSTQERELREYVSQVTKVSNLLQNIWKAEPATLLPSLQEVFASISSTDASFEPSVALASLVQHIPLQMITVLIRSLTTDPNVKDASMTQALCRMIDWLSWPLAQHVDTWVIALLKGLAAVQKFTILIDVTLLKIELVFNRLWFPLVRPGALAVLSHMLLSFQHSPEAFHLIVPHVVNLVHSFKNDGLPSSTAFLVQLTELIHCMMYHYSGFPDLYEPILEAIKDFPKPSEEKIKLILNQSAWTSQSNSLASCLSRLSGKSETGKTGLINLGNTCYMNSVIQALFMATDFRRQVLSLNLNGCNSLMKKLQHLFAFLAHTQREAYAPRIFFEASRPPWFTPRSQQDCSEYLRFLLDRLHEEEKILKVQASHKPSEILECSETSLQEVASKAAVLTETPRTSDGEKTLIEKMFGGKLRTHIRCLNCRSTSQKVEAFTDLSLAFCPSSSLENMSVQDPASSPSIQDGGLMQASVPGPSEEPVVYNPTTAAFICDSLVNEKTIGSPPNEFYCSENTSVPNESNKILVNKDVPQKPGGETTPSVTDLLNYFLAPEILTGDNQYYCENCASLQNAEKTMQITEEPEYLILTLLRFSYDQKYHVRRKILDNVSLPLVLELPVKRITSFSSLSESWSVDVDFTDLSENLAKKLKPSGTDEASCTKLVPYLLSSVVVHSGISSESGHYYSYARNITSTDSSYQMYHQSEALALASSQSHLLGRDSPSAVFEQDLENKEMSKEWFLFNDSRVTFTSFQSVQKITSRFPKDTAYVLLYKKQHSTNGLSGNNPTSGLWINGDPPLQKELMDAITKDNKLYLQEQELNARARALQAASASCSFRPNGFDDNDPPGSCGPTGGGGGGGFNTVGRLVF
Method in brief: as §1

USP39 = molecular target: T3, USP39 (UniProt Q53GS9)
T3 sequence (whole entry): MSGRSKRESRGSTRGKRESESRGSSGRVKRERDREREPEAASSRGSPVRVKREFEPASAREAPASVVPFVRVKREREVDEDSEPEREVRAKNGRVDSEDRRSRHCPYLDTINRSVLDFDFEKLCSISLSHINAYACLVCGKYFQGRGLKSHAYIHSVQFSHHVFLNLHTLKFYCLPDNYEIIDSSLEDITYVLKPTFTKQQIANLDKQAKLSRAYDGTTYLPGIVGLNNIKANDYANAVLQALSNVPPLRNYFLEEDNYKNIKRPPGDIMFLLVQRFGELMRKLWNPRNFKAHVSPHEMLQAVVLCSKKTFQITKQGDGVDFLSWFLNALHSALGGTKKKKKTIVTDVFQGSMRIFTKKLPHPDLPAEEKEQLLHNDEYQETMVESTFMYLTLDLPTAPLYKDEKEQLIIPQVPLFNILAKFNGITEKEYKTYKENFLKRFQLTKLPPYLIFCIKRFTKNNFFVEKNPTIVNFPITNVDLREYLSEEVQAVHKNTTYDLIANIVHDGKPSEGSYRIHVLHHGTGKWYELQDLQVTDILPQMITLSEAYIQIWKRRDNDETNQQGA
Method in brief: as §1

USP4 = molecular target: T4, USP4 (UniProt Q13107)
T4 sequence (whole entry): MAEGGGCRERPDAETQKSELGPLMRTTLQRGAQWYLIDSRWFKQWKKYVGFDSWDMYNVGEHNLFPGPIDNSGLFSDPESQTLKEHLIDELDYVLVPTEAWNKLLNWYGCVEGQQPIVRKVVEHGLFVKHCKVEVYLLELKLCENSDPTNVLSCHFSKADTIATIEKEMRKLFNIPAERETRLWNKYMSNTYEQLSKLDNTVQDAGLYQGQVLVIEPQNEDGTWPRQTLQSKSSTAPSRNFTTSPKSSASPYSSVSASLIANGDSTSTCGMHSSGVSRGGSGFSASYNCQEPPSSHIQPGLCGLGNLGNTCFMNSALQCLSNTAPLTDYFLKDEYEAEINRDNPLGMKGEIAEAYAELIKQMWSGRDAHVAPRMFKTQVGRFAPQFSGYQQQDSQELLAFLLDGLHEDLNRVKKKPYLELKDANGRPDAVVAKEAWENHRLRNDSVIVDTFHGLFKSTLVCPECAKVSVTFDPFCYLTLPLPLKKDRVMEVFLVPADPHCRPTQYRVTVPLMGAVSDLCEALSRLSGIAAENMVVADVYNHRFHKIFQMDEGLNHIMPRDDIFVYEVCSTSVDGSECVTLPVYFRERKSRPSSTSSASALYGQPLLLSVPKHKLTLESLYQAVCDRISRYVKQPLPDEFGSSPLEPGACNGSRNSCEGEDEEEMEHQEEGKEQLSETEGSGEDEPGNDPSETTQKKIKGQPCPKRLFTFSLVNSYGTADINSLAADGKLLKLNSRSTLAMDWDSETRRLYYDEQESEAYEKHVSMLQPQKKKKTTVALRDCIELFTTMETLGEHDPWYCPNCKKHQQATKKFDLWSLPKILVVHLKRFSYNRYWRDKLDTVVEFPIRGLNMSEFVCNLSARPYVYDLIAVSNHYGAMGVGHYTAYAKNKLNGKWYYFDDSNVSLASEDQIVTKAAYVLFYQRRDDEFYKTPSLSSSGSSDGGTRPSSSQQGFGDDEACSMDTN
Method in brief: as §1

Measured: log2 ratio of Biotin-Ahx-Ub-VS probe labelling

Cc1c(C#N)c(NC(=O)CCl)n(Cc2ccco2)c1C
inactive: USP34 -0.304 | USP36 -0.0578 | USP38 -0.297 | USP39 -0.162 | USP4 -0.372
